Measurements published in PubChem BioAssay.

Assay: compound effects on lung adenocarcinoma cell viability – A549, calcein-AM fluorescence, 48 h, basal, profiling panel (AID 1162)
Conditions: higher = more signal
Also: test concentration not given here.

Row | Structure (SMILES) | z-score
1 | C[C@@H](c1ccccc1)N1C(=O)[C@H]2[C@H]3[C@H](O)[C@H](O)CC(=NOC[C@@H](O)COCc4ccco4)[C@H]3CC[C@H]2C1=O | -0.428
2 | COc1ccc(O[C@H]2C=C[C@@H](C#Cc3ccccc3)O[C@@H]2CO)cc1 | -0.167
3 | COC(=O)[C@@H]1CC[C@H](C)[C@@H](c2ccc(Br)cc2)N1C[C@@H](O)CN=[N+]=[N-] | -0.618
4 | CC(C)=CCCC(C)=CCON=C1C[C@@H](O)[C@@H](O)[C@@H]2[C@@H]3C(=O)N(Cc4ccc5c(c4)OCO5)C(=O)[C@@H]3CC[C@@H]12 | -0.0221

Assay: compound effects on differentiated 3T3-L1 adipocyte viability – cell-based, 3T3-L1 adipocytes, calcein-AM fluorescence, 48 h, basal, profiling panel (AID 1163)
Conditions: 3T3-L1 adipocytes viability, higher = more signal

Row | Structure (SMILES) | z-score
5 | C=CC[C@@H]1C=C[C@H](ON=CC[C@@H]2C=C[C@H](OC(C)=O)[C@@H](COC(C)=O)O2)[C@@H](CO)O1 | -0.5
6 | C=CC[C@@H]1C=C[C@H](ON=C(C)CCN2CCCc3nc(C)c(C)cc32)[C@@H](CO)O1 | -0.0137
7 | CC(=O)OC[C@H]1O[C@H](CC=NO[C@H](C)c2cn([C@@H]3COC[C@H]3O)nn2)C=C[C@@H]1OC(C)=O | 0.062
8 | CC(=O)OC[C@H]1O[C@H](CCON=C(C)CCN2CCCc3nc(C)c(C)cc32)C=C[C@@H]1OC(C)=O | -0.9
9 | CO[C@H]1COC(=O)[C@H](CCSC)NC(=O)CC=C[C@@H](C)[C@H](OC)COC(=O)[C@@H](OCc2ccccc2)C=C[C@@H]1C | -0.161
10 | CN1CCc2nc(-c3ccccc3)c(-c3ccccc3)cc2C1 | 0.665
11 | CON=C(C)CCN1CCc2nc(-c3ccccc3)c(-c3ccccc3)cc2C1 | 0.728
12 | CCN1C(=O)[C@H]2[C@@H]3C(=CC[C@H]2C1=O)C(=O)[C@H]1O[C@H]1[C@H]3O | 0.634
